PKA-R2B activ: activates the human PKA-R2B holoenzyme complex | P22694+P31323 | PKA-R2B holoenzyme dissociation, Cy5-IP20 fluorescence polarization; R2B truncated from residue 108, S112A mutant; 0% DMSO only, 100% 113 µM cGMP | activation, % at 11.4 µM | 340,000 compounds, 0.079% hits | AID 504700;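 active = activation above a cutoff set at the mean over all compounds plus 3 SD, cut at about 18% in these data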;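 also: higher means more holoenzyme dissociation and a rise in polarization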
PG9 binder: small molecules binding HIV-1 gp120 antibody PG9 | 360,000 compounds, 0.43% hits | TR-FRET gp120-PG9 antibody binding | inhibition, % at 6.7 µM; in the data active = inhibition above about 8.5%
NR1D1 modulator: Rev-erb alpha (human) modulation; P20393; Rev-erbα–FITC-DNA binding, fluorescence polarization, 90 min; activity, % at 10 µM; 370,000 compounds, 0.79% hits;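 active = activity above about 14%, limit read from the data; passing the limit was not always enough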;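 also: 0% = DMSO wells with 35 nM protein and 100% = DMSO wells with 750 nM protein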
Target sequence (P20393 whole entry, looked up): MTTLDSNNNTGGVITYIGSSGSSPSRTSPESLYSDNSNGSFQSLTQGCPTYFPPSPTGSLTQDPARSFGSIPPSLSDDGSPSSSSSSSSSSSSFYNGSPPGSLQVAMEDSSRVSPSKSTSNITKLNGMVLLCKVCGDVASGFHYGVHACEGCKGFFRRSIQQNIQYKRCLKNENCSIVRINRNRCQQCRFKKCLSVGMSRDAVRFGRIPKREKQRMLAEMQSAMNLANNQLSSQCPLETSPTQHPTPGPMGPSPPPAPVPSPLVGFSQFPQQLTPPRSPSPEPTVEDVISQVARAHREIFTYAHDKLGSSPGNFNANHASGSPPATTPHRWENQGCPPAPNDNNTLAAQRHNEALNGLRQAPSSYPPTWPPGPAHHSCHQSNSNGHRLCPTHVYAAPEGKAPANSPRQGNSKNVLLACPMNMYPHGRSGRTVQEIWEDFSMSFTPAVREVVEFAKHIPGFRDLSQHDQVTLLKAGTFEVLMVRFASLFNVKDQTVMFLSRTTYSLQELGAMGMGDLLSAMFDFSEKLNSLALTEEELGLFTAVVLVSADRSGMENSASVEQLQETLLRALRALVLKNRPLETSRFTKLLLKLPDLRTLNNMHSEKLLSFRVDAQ
PKA-R1A act: activates the PKA-R1A holoenzyme complex | P00514+P68181 | PKA-R1A dissociation, Cy5-IP20 fluorescence polarization; scaled: DMSO 0%, 113 µM cGMP 100% | 340,000 compounds, 0.083% hits | activation, % at 11.4 µM;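 active = percent activation above the mean of all tested compounds plus 3 SD, cut at about 19% in these data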;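 also: higher means more PKAc released from R1A so a rise in polarization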
Rev-erbA confirm: confirmation of modulators of human Rev-erb alpha DNA binding | shares compounds with NR1D1 modulator | Rev-erb alpha FITC-DNA binding, fluorescence polarization, 90 min | activation, % at 25 µM | 3,000 compounds, 61% hits | AID 1259319;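 active = activation at or above a set limit, or at least 3 SD above the negative control mean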;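 also: 0% = 35 nM protein with DMSO and 100% = 750 nM protein high control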
RORg DNA counter: RORgamma DNA-binding activity, dose-response counter-screen. 910 compounds, 8% hits. purified RORgamma protein-FITC-DNA binding, fluorescence polarization. AID 1259320. IC50, µM. shares compounds with NR1D1 modulator;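 active = Compounds whose fitted half-maximal concentration for disrupting protein-DNA binding is below 10 micromolar; the record names Rev-erb in its text, so the target is in doubt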
The depositor's hits bear a star; i = inactive; . = not tested or not shown. Shown are actives, neighbours in structure and some others; about 1.2% of the full set was active somewhere.

SMILES | PKA-R2B activ | PG9 binder | NR1D1 modulator | PKA-R1A act | Rev-erbA confirm | others
COc1ccc(Cn2c(=O)[nH]c3cc(C(=O)NCCCOC(C)C)ccc3c2=O)cc1 | -3.8 | -0.2 | 8.7 | 0.4 | .
CC(=O)c1cccc(NC(=O)CCn2c(=O)oc3ccccc32)c1 | 4.2 | 0.2 | -2.8 | 6.2 | .
COc1cc2c(cc1NC(=O)CN1CCN(S(=O)(=O)c3ccc(C)cc3)CC1)oc1ccccc12 | 2.9 | -0.8 | 26.6* | 11.2 | 18.6*
Cc1nn(C)c(C)c1NC(=O)CSc1nc(-c2ccccc2Cl)nc2c1cnn2-c1ccccc1 | -0.5 | 2.9 | 102.2* | -7.2 | 91.9* | RORg DNA counter=6.77*
COc1cccc(CO[C@H]2C=C[C@@H](c3ccccc3)O[C@@H]2COC(C)=O)c1 | . | . | -1.4 | . | .
O=C(O)[C@@H](S)[C@@H](S)C(=O)O | . | . | -1.9 | . | .
CC(C)(CO)C(O)C(=O)NCCC(=O)NCCSSCCNC(=O)CCNC(=O)C(O)C(C)(C)CO (stereo not given) | . | . | -2.1 | . | .
O=c1cc(-c2ccccc2)oc2cc(O)ccc12 | -15.3 | 2.0 | 1.8 | -5.6 | .
Cc1cc2nc(-c3cccc(Cl)c3)c(CC(C)(C)C)n2c(C)c1Br | . | 1.0 | 15.0* | . | 8.9
Cc1cc(F)ccc1C(=O)N1CCC(Oc2cccnc2)CC1 | . | . | -3.3 | . | .
CCCC1CCC2(CC1)CCC2OC(=O)Nc1ccccc1OC (stereo not given) | . | . | -1.9 | . | .
CCCc1cc(=O)n2[nH]c(NCc3ccc(OC)c(OC)c3)nc2n1 | -9.2 | 0.3 | -3.2 | -3.8 | .
O=c1c2ccccc2n2c(-c3ccc(F)cc3)nnc2n1Cc1ccccc1 | 8.9 | -0.8 | 24.3* | 2.8 | 35.0* | RORg DNA counter=>40
O=C(Nc1c(-c2ccc(C(F)(F)F)cc2)nc2ncccn12)c1ccccc1 | . | . | -3.9 | . | .
CCn1cc(/C=C/c2cc[n+](C)cc2)c2ccccc21 | -5.2 | -15.6 | 178.8* | 3.5 | 160.5* | RORg DNA counter=>40
C=C[C@@]1(C)CC(=O)[C@]2(O)[C@@]3(C)[C@@H](O)CCC(C)(C)[C@@H]3[C@H](OC(=O)CCN(C)C)[C@H](OC(C)=O)[C@@]2(C)O1 | . | . | 2.9 | . | .
C/C(C=Nn1c(-c2ccc(F)cc2)n[nH]c1=S)=C/c1ccco1 | . | . | 5.5 | . | .
CCC(C)(C)c1ccc(OCCCC[n+]2ccc(C)cc2)c(C(C)(C)CC)c1 | . | -0.5 | 33.6* | . | 36.1* | RORg DNA counter=>40
Cc1ccc(-c2nc3ncccn3c2NC(=O)c2ccccc2)cc1 | . | . | 1.7 | . | .
O=C(CSc1nnc2scc(-c3ccccc3)n12)Nc1nsc(-c2ccc(Cl)cc2)n1 | -7.7 | 0.4 | 30.8* | -8.0 | 17.0
COC(=O)[C@@]12CCCCC3=C1N(CCC3)C(=O)[C@H]2CC(=O)NCCc1ccccc1OC | . | . | 10.7 | . | .
Cc1cc(C)cc(OCC(=O)NNC(=S)NC(=O)C2CC2)c1 | 0.2 | -0.3 | 33.0* | -14.8 | -2.2
COC(=O)c1cccc(C23CC4(C2)[C@H](CN(C)[C@@H]4c2ccccc2)C3c2ccccc2)c1 (stereo not given in full) | 9.3 | 0.0 | 22.1* | -2.4 | 41.4*
O=c1[nH]cnc2cc(-c3ccc(Br)cc3)sc12 | -6.5 | 5.8 | 25.9* | -3.0 | 8.1
C#Cc1ccc([C@H]2C=C(C(=O)NCc3nc4ccccc4[nH]3)O[C@@H](OCc3ccc(CO)cc3)C2)cc1 | 2.9 | 0.0 | 0.7 | -14.1 | .
SMILES | PKA-R2B activ | PG9 binder | NR1D1 modulator | PKA-R1A act | Rev-erbA confirm | others
COc1ccc2c(COC(=O)c3ccc(C)c(S(=O)(=O)N4CCOCC4)c3)cc(=O)oc2c1 | -2.1 | -0.9 | 20.5* | 8.5 | 25.9*
CN1C(=O)N(C)c2ccc(Br)c3cccc1c23 | 3.5 | -1.7 | 89.0* | 0.4 | 81.0* | RORg DNA counter=>40
O=C(CSc1nc2ccccc2nc1N1CCOCC1)N1CCN(S(=O)(=O)c2cccc([N+](=O)[O-])c2)CC1 | . | . | 1.4 | . | .
O=C(OCc1cn(Cc2ccccc2)nn1)N1CCOCC1 | . | . | 6.6 | . | .
CCc1ccc2nc(NC(=O)C3CCN(c4ncnc5sc(C)c(C)c45)CC3)sc2c1 | 8.3 | -0.7 | 20.5* | 9.2 | 19.4*
CCCCCNC(=O)C(c1cccc2ccccc12)n1c(=O)c(-c2ccccc2)nc2ccccc21 (stereo not given) | . | 0.5 | -3.7 | . | .
CCCC(Oc1ccc(Br)cc1)c1nc2c3cc(OC)c(OC)cc3nc(=S)n2[nH]1 (stereo not given) | 4.9 | -0.1 | 46.8* | 8.5 | 39.5* | RORg DNA counter=i
Cn1cc(Cl)c(C(=O)Nc2nc3ccc([N+](=O)[O-])cc3s2)n1 | -1.6 | -0.7 | -10.2 | -10.6 | .
O=C(CCc1nc2sc3c(c2c(=O)[nH]1)CCCC3)NCCc1ccc(Cl)cc1 | -5.2 | 5.2 | 20.6* | -2.0 | 7.1
CCOc1cccc(-c2nnc3sc(-c4cccs4)nn23)c1 | 0.8 | 1.0 | 29.3* | -12.7 | 20.0*
Cc1occc1C(=O)N/N=C/c1c(O)ccc2ccccc12 | -5.2 | 0.6 | 24.6* | -6.7 | 25.5*
COc1ccc(NC(=O)c2oc3cc(C)c(C)cc3c2C)c(OC)c1 | -12.4 | -1.1 | 20.6* | -9.2 | 4.3
CCC1(c2ccc(F)cc2)NC(=O)N(CC(=O)Nc2ccc(-c3nc4ccc(C)cc4s3)cc2)C1=O (stereo not given) | -5.9 | 3.0 | 41.1* | 10.6 | 10.6
Cn1c2ccccc2c2cc(C(=O)OCC(=O)N3CC(=O)Nc4ccccc43)sc21 | -10.0 | 2.0 | 73.8* | 9.9 | 62.0*
Cc1ccc(-n2c(N)c(C#N)c(-c3ccc(Cl)cc3)c(C#N)c2=O)cc1 | 2.6 | 0.1 | 49.3* | -10.5 | 39.4* | RORg DNA counter=>40
Cn1ccc(-c2ccccc2)c(C#N)c1=O | -3.4 | -0.5 | 3.1 | 2.8 | .
COc1ccc(-c2nnn3c2nc(NCc2ccccc2)c2ccccc23)cc1 | 2.4 | -2.3 | 23.1* | -1.6 | 16.7*
COc1ccc2cc(Br)ccc2c1CC(=O)NCC1CCCO1 (stereo not given) | 5.2 | 7.6 | -1.6 | 1.7 | .
COc1ccc(-c2c(C)nc3c(-c4ccccn4)cnn3c2N)cc1 | -3.2 | 0.6 | 7.0 | 3.6 | .
Cn1c(=O)c(NCCO)c2c3c(cccc31)C(=O)c1ccccc1-2 | 2.6 | -1.5 | 100.7* | -4.5 | 118.3* | RORg DNA counter=>40
CCOC(=O)c1cc(-c2ccccc2)sc1NC(=S)Nc1cccc(C)n1 | 1.6 | 1.9 | 26.1* | -5.7 | 0.7
CC(C)C(=O)Nc1cccc(-c2nc3ccccc3o2)c1 | 6.1 | -0.2 | 21.3* | -2.3 | 19.0*
CCOC(=O)Cn1cc(C=O)c2ccccc21 | 1.2 | -1.8 | -4.5 | 1.9 | .
CC(=O)OCC(=O)[C@@]1(O)CCC2C3CCC4=CC(=O)CC[C@]4(C)[C@@]3(F)[C@@H](O)C[C@@]21C (stereo not given in full) | . | . | -1.4 | . | .
CC(C)(C)c1ccc(S(=O)(=O)N2CCC(C(=O)NCCC3=CCCCC3)CC2)cc1 | . | . | 11.4 | . | .

Source: PubChem BioAssay (several laboratories)
